# Measurements as given in the supplement of paper PMC8728848.
# Shown is part of a subset that was picked to be rich in the strongest signals.
# B1: DEC205 (Homo sapiens), O60449 (protein)
# chain: MRTGWATPRRPAGLLMLLFWFFDLAEPSGRAANDPFTIVHGNTGKCIKPVYGWIVADDCDETEDKLWKWVSQHRLFHLHSQKCLGLDITKSVNELRMFSCDSSAMLWWKCEHHSLYGAARYRLALKDGHGTAISNASDVWKKGGSEESLCDQPYHEIYTRDGNSYGRPCEFPFLIDGTWHHDCILDEDHSGPWCATTLNYEYDRKWGICLKPENGCEDNWEKNEQFGSCYQFNTQTALSWKEAYVSCQNQGADLLSINSAAELTYLKEKEGIAKIFWIGLNQLYSARGWEWSDHKPLNFLNWDPDRPSAPTIGGSSCARMDAESGLWQSFSCEAQLPYVCRKPLNNTVELTDVWTYSDTRCDAGWLPNNGFCYLLVNESNSWDKAHAKCKAFSSDLISIHSLADVEVVVTKLHNEDIKEEVWIGLKNINIPTLFQWSDGTEVTLTYWDENEPNVPYNKTPNCVSYLGELGQWKVQSCEEKLKYVCKRKGEKLNDASSDKMCPPDEGWKRHGETCYKIYEDEVPFGTNCNLTITSRFEQEYLNDLMKKYDKSLRKYFWTGLRDVDSCGEYNWATVGGRRRAVTFSNWNFLEPASPGGCVAMSTGKSVGKWEVKDCRSFKALSICKKMSGPLGPEEASPKPDDPCPEGWQSFPASLSCYKVFHAERIVRKRNWEEAERFCQALGAHLSSFSHVDEIKEFLHFLTDQFSGQHWLWIGLNKRSPDLQGSWQWSDRTPVSTIIMPNEFQQDYDIRDCAAVKVFHRPWRRGWHFYDDREFIYLRPFACDTKLEWVCQIPKGRTPKTPDWYNPDRAGIHGPPLIIEGSEYWFVADLHLNYEEAVLYCASNHSFLATITSFVGLKAIKNKIANISGDGQKWWIRISEWPIDDHFTYSRYPWHRFPVTFGEECLYMSAKTWLIDLGKPTDCSTKLPFICEKYNVSSLEKYSPDSAAKVQCSEQWIPFQNKCFLKIKPVSLTFSQASDTCHSYGGTLPSVLSQIEQDFITSLLPDMEATLWIGLRWTAYEKINKWTDNRELTYSNFHPLLVSGRLRIPENFFEEESRYHCALILNLQKSPFTGTWNFTSCSERHFVSLCQKYSEVKSRQTLQNASETVKYLNNLYKIIPKTLTWHSAKRECLKSNMQLVSITDPYQQAFLSVQALLHNSSLWIGLFSQDDELNFGWSDGKRLHFSRWAETNGQLEDCVVLDTDGFWKTVDCNDNQPGAICYYSGNETEKEVKPVDSVKCPSPVLNTPWIPFQNCCYNFIITKNRHMATTQDEVHTKCQKLNPKSHILSIRDEKENNFVLEQLLYFNYMASWVMLGITYRNNSLMWFDKTPLSYTHWRAGRPTIKNEKFLAGLSTDGFWDIQTFKVIEEAVYFHQHSILACKIEMVDYKEEHNTTLPQFMPYEDGIYSVIQKKVTWYEALNMCSQSGGHLASVHNQNGQLFLEDIVKRDGFPLWVGLSSHDGSESSFEWSDGSTFDYIPWKGQTSPGNCVLLDPKGTWKHEKCNSVKDGAICYKPTKSKKLSRLTYSSRCPAAKENGSRWIQYKGHCYKSDQALHSFSEAKKLCSKHDHSATIVSIKDEDENKFVSRLMRENNNITMRVWLGLSQHSVDQSWSWLDGSEVTFVKWENKSKSGVGRCSMLIASNETWKKVECEHGFGRVVCKVPLGPDYTAIAIIVATLSILVLMGGLIWFLFQRHRLHLAGFSSVRYAQGVNEDEIMLPSFHD
# B2: Gal 8 (Homo sapiens), O00214 (protein)
# chain: MMLSLNNLQNIIYNPVIPFVGTIPDQLDPGTLIVIRGHVPSDADRFQVDLQNGSSMKPRADVAFHFNPRFKRAGCIVCNTLINEKWGREEITYDTPFKREKSFEIVIMVKDKFQVAVNGKHTLLYGHRIGPEKIDTLGIYGKVNIHSIGFSFSSDLQSTQASSLELTEISRENVPKSGTPQLPSNRGGDISKIAPRTVYTKSKDSTVNHTLTCTKIPPMNYVSKRLPFAARLNTPMGPGRTVVVKGEVNANAKSFNVDLLAGKSKDIALHLNPRLNIKAFVRNSFLQESWGEEERNITSFPFSPGMYFEMIIYCDVREFKVAVNGVHSLEYKHRFKELSSIDTLEINGDIHLLEVRSW
# How the values were obtained:
# Test in all cases: glycan array binding signal (z-score within array); higher = stronger binding
# Conditions in all cases: glycan notation: IUPAC condensed, linker removed
# [1] = biological target: Fuc(a1-2)Gal(b1-3)GalNAc(b1-3)Gal(a1-4)Gal(b1-4)Glc
# How it was run: (§1)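 The Consortium for Functional Glycomics database supplied 3228 glycan arrays, of which those lacking an available protein sequence were dropped. The binding signal, a within-array Z-score, was averaged across arrays of the same protein sequence and across linkers. Negative scores can be read as non-binding.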
# [2] = biological target: Fuc(a1-2)Gal(b1-4)[Fuc(a1-3)]GlcNAc(b1-3)Gal(b1-4)[Fuc(a1-3)]GlcNAc(b1-3)Gal(b1-4)[Fuc(a1-3)]GlcNAc
# How it was run: as §1
# [3] = biological target: Fuc(a1-3)[Gal(b1-4)]GlcNAc
# How it was run: as §1
# [4] = biological target: Gal(a1-2)Gal
# How it was run: as §1
# [5] = biological target: Gal(a1-3)Gal(b1-3)GlcNAc
# How it was run: as §1
# [6] = biological target: Gal(a1-3)Gal(b1-4)Glc
# How it was run: as §1
# [7] = biological target: Gal(b1-3)[Neu5Ac(a2-6)]GalNAc
# How it was run: as §1
# [8] = biological target: GlcNAc(b1-3)Gal(b1-3)GalNAc
# How it was run: as §1
# [9] = biological target: GlcNAc(b1-4)GlcNAc(b1-4)GlcNAc
# How it was run: as §1
# [10] = biological target: GlcNAc(b1-6)Gal(b1-4)GlcNAc
# How it was run: as §1
# [11] = biological target: Kdn(a2-3)Gal(b1-4)GlcNAc
# How it was run: as §1
# [12] = biological target: Man(a1-2)Man(a1-3)[Man(a1-2)Man(a1-6)]Man(a1-6)[Man(a1-2)Man(a1-2)Man(a1-3)]Man(b1-4)GlcNAc(b1-4)GlcNAc
# How it was run: as §1
# [13] = biological target: Man(a1-3)[Man(a1-6)]Man(a1-6)[Man(a1-3)]Man(b1-4)GlcNAc(b1-4)GlcNAc
# How it was run: as §1
# [14] = biological target: Neu5Ac(a2-3)Gal(b1-3)[Neu5Ac(a2-3)Gal(b1-4)]GlcNAc
# How it was run: as §1
# [15] = biological target: Neu5Ac(a2-3)Gal(b1-4)[Fuc(a1-3)]GlcNAc(b1-3)Gal
# How it was run: as §1
# [16] = biological target: Neu5Ac(a2-8)Neu5Ac(a2-3)[GalNAc(b1-4)]Gal(b1-4)Glc
# How it was run: as §1
# [17] = biological target: Neu5Ac(a2-8)Neu5Ac(a2-8)Neu5Ac(a2-3)[GalNAc(b1-4)]Gal(b1-4)Glc
# How it was run: as §1
# [18] = biological target: Fuc(a1-2)Gal(b1-4)Glc6S
# How it was run: as §1
# [19] = biological target: Fuc(a1-2)Gal6S(b1-4)Glc
# How it was run: as §1
# [20] = biological target: Fuc(a1-2)[Gal(a1-3)]Gal(b1-3)GlcNAc
# How it was run: as §1
# [21] = biological target: Fuc(a1-2)[Gal(a1-3)]Gal(b1-4)Glc
# How it was run: as §1
# [22] = biological target: Fuc(a1-2)[Gal(a1-3)]Gal(b1-4)GlcNAc
# How it was run: as §1
# [23] = biological target: Fuc(a1-2)[GalNAc(a1-3)]Gal(b1-4)Glc
# How it was run: as §1
# [24] = biological target: Fuc(a1-2)[GalNAc(b1-3)]Gal
# How it was run: as §1
# [25] = biological target: Fuc(a1-3)[Gal(b1-4)]GlcNAc6S
# How it was run: as §1
# [26] = biological target: Gal(a1-3)Gal(b1-4)GlcNAc
# How it was run: as §1
# [27] = biological target: Gal(b1-2)Gal
# How it was run: as §1
# [28] = biological target: Gal(b1-3)GalNAc(b1-4)Gal(b1-4)Glc
# How it was run: as §1
# [29] = biological target: Gal(b1-3)[Fuc(a1-4)]GlcNAc
# How it was run: as §1
# [30] = biological target: Gal(b1-3)[Fuc(a1-4)]GlcNAc(b1-3)Gal(b1-4)GlcNAc
# How it was run: as §1
# [31] = biological target: Gal(b1-4)GlcNAc(b1-3)Gal(b1-4)Glc
# How it was run: as §1
# [32] = biological target: Gal3S(b1-3)[Fuc(a1-4)]GlcNAc
# How it was run: as §1
# [33] = biological target: Gal3S(b1-4)Glc
# How it was run: as §1
# [34] = biological target: Gal4S(b1-4)GlcNAc
# How it was run: as §1
# [35] = biological target: GalNAc(b1-3)Gal(a1-4)Gal(b1-4)GlcNAc
# How it was run: as §1
# [36] = biological target: GlcA(b1-3)Gal
# How it was run: as §1
# [37] = biological target: GlcNAc(b1-3)Gal
# How it was run: as §1
# [38] = biological target: GlcNAc(b1-4)Gal(b1-4)GlcNAc
# How it was run: as §1
# [39] = biological target: GlcNAc(b1-4)GlcNAc
# How it was run: as §1
# [40] = biological target: Neu5Ac(a2-3)Gal(b1-3)GlcNAc(b1-3)Gal(b1-3)GlcNAc
# How it was run: as §1
# [41] = biological target: Neu5Ac(a2-3)Gal(b1-4)GlcNAc(b1-6)[Gal(b1-3)]GalNAc
# How it was run: as §1
# [42] = biological target: Neu5Ac(a2-6)Gal(b1-4)GlcNAc(b1-2)Man(a1-3)[GlcNAc(b1-2)Man(a1-6)]Man(b1-4)GlcNAc(b1-4)GlcNAc
# How it was run: as §1
# [43] = biological target: Neu5Ac(a2-6)Gal(b1-4)GlcNAc(b1-2)Man(a1-6)[GlcNAc(b1-2)Man(a1-3)]Man(b1-4)GlcNAc(b1-4)GlcNAc
# How it was run: as §1
# [44] = biological target: Neu5Ac(a2-6)Gal(b1-4)GlcNAc(b1-3)Gal(b1-4)[Fuc(a1-3)]GlcNAc(b1-3)Gal(b1-4)[Fuc(a1-3)]GlcNAc
# How it was run: as §1
# [45] = biological target: Neu5Gc(b2-6)Gal(b1-4)GlcNAc
# How it was run: as §1
binder,measurement,setting,value
B1,glycan array binding signal (z-score),[1],-0.222
same,glycan array binding signal (z-score),[2],1.97
same,glycan array binding signal (z-score),[3],-0.335
same,glycan array binding signal (z-score),[4],-0.046
same,glycan array binding signal (z-score),[5],-0.064
same,glycan array binding signal (z-score),[6],1.66
same,glycan array binding signal (z-score),[7],-0.279
same,glycan array binding signal (z-score),[8],-0.229
same,glycan array binding signal (z-score),[9],3.79
same,glycan array binding signal (z-score),[10],-0.071
same,glycan array binding signal (z-score),[11],1.75
same,glycan array binding signal (z-score),[12],0.357
same,glycan array binding signal (z-score),[13],-0.154
same,glycan array binding signal (z-score),[14],-0.395
same,glycan array binding signal (z-score),[15],-0.262
same,glycan array binding signal (z-score),[16],0.013
same,glycan array binding signal (z-score),[17],-0.243
B2,glycan array binding signal (z-score),[1],-0.141
same,glycan array binding signal (z-score),[18],0.286
same,glycan array binding signal (z-score),[2],-0.386
same,glycan array binding signal (z-score),[19],-0.427
same,glycan array binding signal (z-score),[20],3.58
same,glycan array binding signal (z-score),[21],5.02
same,glycan array binding signal (z-score),[22],4.8
same,glycan array binding signal (z-score),[23],4.22
same,glycan array binding signal (z-score),[24],0.118
same,glycan array binding signal (z-score),[25],-0.432
same,glycan array binding signal (z-score),[26],0.236
same,glycan array binding signal (z-score),[27],-0.401
same,glycan array binding signal (z-score),[28],0.32
same,glycan array binding signal (z-score),[29],-0.413
same,glycan array binding signal (z-score),[30],0.294
same,glycan array binding signal (z-score),[31],2.43
same,glycan array binding signal (z-score),[32],-0.42
same,glycan array binding signal (z-score),[33],0.286
same,glycan array binding signal (z-score),[34],-0.395
same,glycan array binding signal (z-score),[35],0.145
same,glycan array binding signal (z-score),[36],-0.451
same,glycan array binding signal (z-score),[37],-0.434
same,glycan array binding signal (z-score),[38],-0.425
same,glycan array binding signal (z-score),[39],-0.449
same,glycan array binding signal (z-score),[40],0.949
same,glycan array binding signal (z-score),[41],0.196
same,glycan array binding signal (z-score),[42],-0.45
same,glycan array binding signal (z-score),[43],-0.442
same,glycan array binding signal (z-score),[44],-0.365
same,glycan array binding signal (z-score),[45],-0.452
